Screens (PubChem)
This is a sample that favours compounds with a hit; in the whole collection about 7.9% have one here.
HCV inhibitor: qHTS Assay for Inhibitors of Hepatitis C Virus (HCV); Huh7.5.1 HCVcc-Cre infection, luciferase reporter, 44 h; Potency, µM (series often up to 41.8 µM), actives largely listed as inhibitors; 340,000 compounds, 3.4% hits; AID 651820, 2012; active = well fitted inhibition curve with a large enough effect; inconclusive = small, poorly fitted or top-dose-only effect, or another doubt; inactive = no such curve, though single readings can be large or run the other way
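Seed cells (1,000/well) for 4 h; treat with compound and infect with HCVcc-Cre, moi about 0.5. Incubate 44 h, then detect luciferase activity.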
LASV entry inh: qHTS for Inhibitors of binding or entry into cells for Lassa Virus; Lassa virus pseudotype entry inhibition, cell reporter; Potency, µM (top dose mostly 37.9 µM), most hits filed as inhibitors; 300,000 compounds, 1.2% hits; AID 540256, 2011; calls by dose curve; tested in HEK293 cells; note: nearly all actives have a fitted effect of over 50% in size
FMDV inh: High Throughput Screening for Foot and Mouth Disease Virus Antivirals. 410,000 compounds, 1.2% hits. Potency, µM (titrated, usually from 57.9 µM), most hits filed as inhibitors. FMDV antiviral cell-based qHTS; calls by dose curve; tested in HEK293T cells; note: read-out not given here; nearly all actives have a fitted effect of over 45% in size
HCMV inh: qHTS Assay for inhibitors of the human cytomegalovirus (HCMV). 410,000 compounds, 4.5% hits. HFF cells, HCMV-luciferase reporter, 72 h; active compounds read low. AID 1259415, 2018. activity change, negative = inhibition, % at 57.5 µM; in the data active = activity change below about -60%; inconclusive = no clear call, values can overlap the other calls; inactive = above about -39%
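Cell-based, HFFs, 1000 cells/well, 16 h 37C; cpds in DMSO + HCMV-luc, MOI 1 PFU/cell; 72 h 37C; OneGlo luminescence after 5 min RT; norm. to buffer vs Salinomycin 10uM.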
Marburg entry inh: qHTS for inhibitors of binding or entry into cells for Marburg Virus. Marburg virus pseudotyped entry inhibition, cell reporter. Potency, µM (series often up to 37.8 µM), hits mostly inhibitors. 300,000 compounds, 1.8% hits; calls by dose curve; tested in HEK293 cells
Numbers stand for hits; 0 = inactive; ? = inconclusive; - = no result shown; ! = repeats disagree.

SMILES | HCV inhibitor | LASV entry inh | FMDV inh | HCMV inh | Marburg entry inh
Cc1ccc(S(=O)(=O)N2CCCCC2)cc1NC(=O)c1ccc2c(=O)n3c(nc2c1)CCCCC3 | 11.2µM | 16.4µM | - | 0 | ?
Cc1ccc(Cl)cc1N1CCN(C(=O)c2ccc3c(c2)N(Cc2ccccc2F)C(=O)c2ccccc2S3(=O)=O)CC1 | - | ? | 0 | ? | ?
COCCNC(=O)c1cnc2sc(N3CCC(C)CC3)nn2c1=O | - | 0 | 0 | 0 | -
CCOCCCNC(=O)C(c1ccc(C)cc1)N(Cc1cccs1)C(=O)c1ccc(NC(C)=O)cc1 (stereo unspecified) | - | ? | 0 | 0 | ?
COc1ccc(S(=O)(=O)N2c3cc(Cl)ccc3Oc3nc4ccccc4nc32)cc1 | ? | 0 | 0 | -89 | 0
Cc1ccc2c(CC(=O)N3CCOc4ccc(CN5CCOCC5)cc4C3)cc(=O)oc2c1 | - | - | 0 | - | -
Cc1cc(Cl)ccc1OCC(=O)O[C@@H](C)C(=O)N(C)C | - | - | - | - | 0
COc1ccc(-c2nc(NC(C)=O)sc2-c2ccccc2)cc1 | 10µM | ? | 0 | 0 | 0
O=C(COc1ccc(Br)cc1)Nc1ccc(NC(=O)c2ccccc2)cc1 | - | 0 | 0 | -68.5 | 0
Cc1ncsc1CCOC(=O)c1ccc([N+](=O)[O-])cc1 | 0 | 0 | 0 | 0 | 0
O=C(CNC(=O)c1ccc(Br)cc1)N/N=C/c1ccc[nH]1 | 2.5µM | ? | 0 | 0 | ?
COc1ccccc1C(=O)N1CCOc2ccc(CN3CCN(Cc4ccccn4)CC3)cc2C1 | - | - | 0 | - | -
N=c1c2c(-c3ccccc3)c(-c3ccccc3)n(Cc3ccco3)c2ncn1Cc1ccccc1 | 0 | 0 | 0 | 0 | 0
Brc1cccc(-c2nnn3c2nc(N2CCCCC2)c2ccccc23)c1 | - | 0 | 0 | 0 | 0
O=C(CSc1ncnc2c1cnn2-c1ccccc1Cl)N1CCN(C(=O)c2ccco2)CC1 | 0 | ? | 35µM | 0 | 0
COc1ccc(S(=O)(=O)Nc2ccc3c(c2)CCC3)cc1 | ? | ? | 0 | ? | 0
Fc1ccccc1-c1nc(NCCCN2CCOCC2)c2ccccc2n1 | 0 | ? | 0 | 0 | ?
CCc1ccc(OCCCSc2nc(-c3ccc(C(C)(C)C)cc3)nc3cc(=O)[nH]n23)cc1 | - | 0 | 0 | -84 | -
CC(C)CN(Cc1cc(=O)oc2cc(-c3ccccc3)c(O)cc12)CC(C)C | 14µM | - | 0 | 0 | -
CCN1CCN(CCCNC(=O)c2cc3c(s2)-c2ccccc2OC3)CC1 | 7.1µM | - | 0 | -108! | ?
COC(=O)c1ccc(NC(=O)Nc2ccc(F)c(Cl)c2)cc1 | 11.2µM | 0 | 0 | 0 | 0
Cc1cc(NS(=O)(=O)c2ccc(NC(=O)c3c(F)c(F)c(F)c(F)c3F)cc2)nc(C)n1 | 0 | 0 | 0 | ? | 0
COc1ccc2[nH]c3c(c2c1)CCN1C(=O)C(CC(=O)NCc2ccc(OC)c(OC)c2)C[C@H](C(=O)N2CCCCC2)[C@@]31CCc1ccccc1 (stereo partly specified) | 10µM | - | 0 | ? | -
COc1ccc(-c2n[nH]c3c2C(c2ccc(OC)c(OC)c2)N(c2ccccc2)C3=O)cc1 (stereo unspecified) | 0 | ? | ? | 0 | 7.3µM
Cc1cc(C)nc(Nc2nc(C(N)Cc3ccc(C(F)(F)F)cc3)cs2)n1 (stereo unspecified) | - | - | 0 | 0 | -
SMILES | HCV inhibitor | LASV entry inh | FMDV inh | HCMV inh | Marburg entry inh
C/C(=N\NC(=O)c1ccc(NS(=O)(=O)c2cccs2)cc1)c1ccc(C(C)(C)C)cc1 | 7.1µM | ? | 0 | 0 | ?
Cc1sc2ncnc(NCC(O)c3ccc([N+](=O)[O-])cc3)c2c1C (stereo unspecified) | 11µM | ? | ? | -79 | ?
CC(=O)OCC#CCSc1nnc(-c2cccc(Br)c2)o1 | - | 0 | 0 | 0 | 0
CCOc1ccc(N2CC(C(=O)Nc3ccc(F)cc3F)CC2=O)cc1 (stereo unspecified) | 0 | 0 | 0 | -102 | ?
CCOC(=O)c1ccc(NC(=O)c2ccc(OC(C)C)c(OC)c2)cc1 | ? | 0 | 39.8µM | 0 | ?
Cc1ccccc1CN1C[C@@H]2C[C@@H](c3cn[nH]c3-c3ccccc3)N3CCC[C@@]23C1=O | 12.6µM | ? | 0 | -66.4 | ?
Cn1c(=O)c2[nH]c(CCCCCc3nc4ccccc4[nH]3)nc2n(C)c1=O | 0 | 0 | 0 | 0 | ?
CC1=C(C(=O)OCc2ccc(C)cc2)C(c2ccccc2C(F)(F)F)CC(=O)N1 (stereo unspecified) | - | ? | 0 | 0 | 0
O=C(O)c1ccc(N/N=C/c2ccc(OC(=O)c3cccc(Cl)c3)cc2)cc1 | 0 | - | 20µM | -64 | -
O=C(NC(=O)c1csnn1)Nc1ccccc1Cl | 0 | - | 0 | -83 | -
COC(=O)c1cc(NC(=O)Cn2nc(-c3ccc(C)c(C)c3)ccc2=O)cc(C(=O)OC)c1 | - | 0 | 0 | 0 | 0
Cc1cc(=O)oc2c(N)c(O)ccc12 | 0 | - | 0 | 0 | -
Cc1ccc(S(=O)(=O)Nc2ccc(NC(=O)c3c(F)c(F)c(F)c(F)c3F)cc2)cc1 | 12.6µM | - | 0 | 0 | -
CCn1cnc2scc(-c3ccccc3)c2c1=O | ? | 0 | 0 | 0 | 0
CCCCSc1nnc2c(n1)OC(c1ccc(Br)s1)N(C(C)=O)c1ccccc1-2 (stereo unspecified) | - | 0 | 0 | 0 | 0
Cc1cc2cc(CN(Cc3cccs3)S(=O)(=O)c3ccc4c(c3)OCCO4)c(=O)[nH]c2cc1C | 0 | 0 | 0 | ? | 0
CCc1ccc(NC(=O)c2nc(S(=O)(=O)Cc3ccccc3)ncc2Cl)cc1 | - | - | - | -100 | -
COCCCNS(=O)(=O)c1cc(-c2onc(C)c2C)ccc1OC | - | 0 | 0 | 0 | -
O=C1C(n2ccc3ccccc32)c2ccccc2N1Cc1ccc(Cl)nc1 (stereo unspecified) | - | - | - | 0 | -
CCN(CC)c1ccc(C(=C2C=CC(=[N+](CC)CC)C=C2)c2ccccc2)cc1 | ? | 0.562µM | 3.55µM | -100.0 | ?
COc1cc(=O)n2c(c1C(=O)NCc1ccco1)CCN(C(=O)c1cccnc1SC)CC2 | - | - | 0 | - | -
Cc1ccc(-c2ccc(CN3C(CC(C)C)C(=O)N(Cc4cn(CCC5OCCO5)nn4)CCS3(=O)=O)cc2)cc1 (stereo unspecified) | - | - | ? | -101 | ?
COc1cc(OC)c(OC)cc1/C=C/c1nc2cc3ccccc3cc2c(=O)n1-c1ccccc1Br | - | 0 | 0 | 0 | -
COc1ccc(-c2nc3ccccc3o2)cc1NC(=O)c1ccc(-c2cccc(Cl)c2C)o1 | - | 0 | 0 | 0 | -
Cc1csc(NC(=O)c2cc3c(s2)-c2ccccc2OC3)n1 | 11µM | 0 | 0 | 0 | ?
CCC1CCCCN1c1nc2c(C=O)c(C)nn2c2ccccc12 (stereo unspecified) | 10µM | ? | 0 | -64 | ?
CC(C)CCN1C(=O)c2ccccc2CC1(C)C(=O)NC1CCCCC1 (stereo unspecified) | - | - | 0 | 0 | 0
COc1ccc(C2=Nc3ccccc3NC(c3cccs3)=N2)cc1 | - | 0 | 0 | 0 | 20µM
